Assay results: PubChem BioAssay (NCI)
The panel holds about 83,000 compounds, 20% with a hit somewhere; the sample as a whole holds those more often.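 Testing used 96-well plates and a 48-hour single-concentration exposure. Example: -40 means 40% of the starting cells died.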 Active and inactive are the calls of the source. Rule for the calls: active = growth percent below 10; inactive = the rest.

What was measured:
Experiment in all cases: NCI-60 one-dose screen, 48 h (100 = growth as untreated, 0 = no growth, -100 = all killed)
Settings in all cases: 10 µM
[1] = test system: HOP-92 NSCLC
[2] = test system: COLO 205 colon
[3] = test system: RXF 393 renal
[4] = test system: SNB-75 CNS
[5] = test system: SK-MEL-5 melanoma
[6] = test system: CCRF-CEM leukemia
[7] = test system: OVCAR-4 ovarian
[8] = test system: SK-OV-3 ovarian
[9] = test system: T-47D breast
[10] = test system: MCF7 breast
[11] = test system: HCT-116 colon
[12] = test system: HCC-2998 colon
[13] = test system: KM12 colon
[14] = test system: SK-MEL-2 melanoma
[15] = test system: SN12C renal
[16] = test system: NCI/ADR-RES ovarian
[17] = test system: IGROV1 ovarian
[18] = test system: UACC-62 melanoma

Measured: growth

COc1ccc(NCc2cn(-c3ccc(C(=O)O)cc3)nc2-c2ccc(F)cc2)cc1C(F)(F)F
inactive: [1] 68.3% | [2] 71.2% | [3] 75.4% | [4] 79.1% | [5] 26.7% | [6] 41.6% | [7] 57.2% | [8] 112% | [9] 47.5% | [10] 30.5% | [11] 39.5% | [12] 51.7% | [13] 24.1%

CCOC(=O)c1ccc(NC(=O)CSC(CC(=O)c2sc(Nc3ccccn3)nc2C)c2ccccc2F)cc1 (stereo not drawn)
inactive: [7] 41.1% | [16] 10.5% | [9] 13.1%
active: [1] -14.5% | [3] -12.1% | [5] 7.25% | [14] -31.2% | [15] -14.8% | [6] 3.92% | [10] -17.3% | [11] 1.05% | [12] -7.21% | [13] -50.8%

O=C(c1ccc(F)cc1)C(c1c[nH]c2ccccc12)c1c[nH]c2ccccc12
inactive: [1] 90.5% | [3] 40.3% | [4] 79.1% | [5] 89.8% | [14] 87.5% | [7] 55.9% | [17] 49.9% | [9] 63.9% | [10] 15.2% | [12] 82.9% | [13] 70.3%
active: [6] 3.4% | [11] 7.24%

O=C(c1ccc(Cl)cc1)C(c1c[nH]c2ccccc12)c1c[nH]c2ccccc12
inactive: [8] 57.2%
active: [1] -15.7% | [2] -87.9% | [3] -82.1% | [5] -58.3% | [6] 2.45% | [7] 7.15% | [17] -19.4% | [9] -30.6% | [10] -69.3% | [11] -91.4% | [12] -89.6% | [13] -5.68%

Cn1cc(-c2nnc(N)nc2-c2c[nH]c3ccc(F)cc23)c2cc(Br)cnc21
inactive: [1] 26.4% | [3] 38.7% | [4] 59.1% | [5] 81.9% | [14] 71% | [15] 72.3% | [6] 35.4% | [7] 59.6% | [9] 44.1% | [10] 27.7% | [11] 59.2% | [12] 72.8% | [13] 61.5%

COc1ccc2[nH]cc(-c3nc(N)nnc3-c3cn(C)c4ncc(Br)cc34)c2c1
active: [1] -2.43% | [3] -14% | [5] -50.1% | [6] 1.4% | [17] 3.82% | [10] 4.79% | [11] 1.45% | [13] 5.71%
inactive: [4] 23.4% | [14] 36.2% | [7] 37.4% | [9] 48.5% | [12] 11.8%

O=[N+]([O-])c1cccc(-c2nnc3c(/C=C/c4ccccc4O)nc4ccccc4n23)c1
inactive: [1] 51.2% | [2] 41.3% | [3] 52.6% | [5] 19.6% | [6] 47.5% | [7] 68.4% | [16] 57.5% | [9] 26.3% | [10] 22.1% | [11] 56.4% | [12] 53.8% | [13] 37.5%

Cc1cc(N=C2NC(=O)/C(=C/c3cc(C(C)(C)C)c(O)c(C(C)(C)C)c3)S2)n[nH]1
active: [3] -38.6% | [5] -72.8% | [14] -27.6% | [7] -42.7% | [8] -27.9% | [9] 3.32% | [10] 4.33% | [11] 3.45%
inactive: [15] 16.6% | [6] 13% | [12] 22.5% | [13] 17.1%

Cc1ccc(COc2ccc(NC(=O)Nc3ccc(Cl)c(C(F)(F)F)c3)cc2)cc1
inactive: [3] 75.5% | [5] 79.9% | [18] 60.5% | [6] 60.7% | [7] 66.4% | [9] 33.7% | [10] 41.6% | [11] 69.7% | [12] 83.7%

Cn1cc(/C=C(/SS/C(=C/c2cn(C)c3cccc(C(=O)O)c23)C(=O)O)C(=O)O)c2c(C(=O)O)cccc21
inactive: [3] 112% | [5] 100% | [15] 99% | [6] 106% | [7] 99.6% | [9] 101% | [10] 92.6% | [11] 118% | [12] 99.8% | [13] 103%

O=C(CSc1nc2ccccc2c(=O)n1-c1ccc(Cl)cc1)Nc1ccc(-c2nc3ccccc3[nH]2)cc1
active: [2] -12% | [3] -35.1% | [4] -39.1% | [15] -37.2% | [7] -75.6% | [16] -3.44% | [9] -68.5% | [10] -68.3% | [11] -84.3% | [12] 4.31%
inactive: [5] 47.7% | [13] 17%
